Screening data as filed in PubChem.
HP1b binding inh = inhibitors of HP1-beta chromodomain binding to methylated histone tails; AID 540317; 390,000 compounds, 0.56% hits; Potency, µM (titrated, usually from 114 µM), actives largely listed as inhibitors; AlphaScreen HP1-beta / biotin-H3K9me3 peptide binding; P83916; further: nearly all actives have a fitted effect of over 70% in size
Target sequence (P83916 whole entry, looked up): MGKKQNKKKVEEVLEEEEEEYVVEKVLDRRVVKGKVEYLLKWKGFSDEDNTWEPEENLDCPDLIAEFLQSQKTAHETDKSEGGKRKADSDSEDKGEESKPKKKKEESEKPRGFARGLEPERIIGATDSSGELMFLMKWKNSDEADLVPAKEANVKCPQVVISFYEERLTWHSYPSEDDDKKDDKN
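AlphaScreen: HP1-beta (50 nM) preformed 30 min with biotin-H3(1-18)K9me3 peptide (50 nM) in PBS pH 7.4, 0.01% Tween-20. Compound added for 30 min at RT, then streptavidin donor/nickel chelate acceptor beads (10 ug/mL) for 30 min.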
G9a block = G9a (human) methyltransferase inhibition | Q96KQ7 | G9a H3K9 monomethylation, AlphaScreen, 2 h | Potency, µM (highest dose often 102 µM), hits mostly inhibitors | 350,000 compounds, 8.8% hits; further: nearly all actives have a fitted effect of over 75% in size
Target sequence (Q96KQ7 913-1193 limits assumed): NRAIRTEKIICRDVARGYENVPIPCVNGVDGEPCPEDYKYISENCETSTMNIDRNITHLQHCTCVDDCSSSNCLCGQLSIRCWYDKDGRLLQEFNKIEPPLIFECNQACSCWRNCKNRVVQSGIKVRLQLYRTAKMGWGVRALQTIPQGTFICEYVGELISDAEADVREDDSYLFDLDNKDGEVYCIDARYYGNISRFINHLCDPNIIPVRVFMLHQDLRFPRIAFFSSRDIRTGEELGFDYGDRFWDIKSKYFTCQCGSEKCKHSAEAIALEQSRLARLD
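Methyltransferase reactions run at room temperature for 2 h (20 nM enzyme, 500 nM biotin-H3K9 peptide, 20 uM SAM) after a 15 min compound preincubation; product detected by AlphaScreen beads and anti-H3K9me1 antibody.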
Sfp PPTase inh = blocks B. subtilis Sfp PPTase activity; Q9F4F7; Biochemical Sfp PPTase activity, qHTS; Potency, µM, actives largely listed as inhibitors; 310,000 compounds, 3.5% hits; AID 1490;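 further: the enzyme is Sfp with the accession as filed and its product quenches rhodamine fluorescence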
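With Hepes-Na pH 7.6 buffer containing 10 mM MgCl2, Sfp (15 nM) modified BHQ-2-YbbR (12.5 uM) using rhodamine-CoA (5 uM). Two reads 30 minutes apart at 525/598 nm yielded each well's rate.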
TDP1 block = TDP1 (human) enzyme inhibition | 350,000 compounds, 0.28% hits | Q9NUW8 | recombinant TDP1, AlphaScreen DNA substrate cleavage | Potency, µM (titrated, usually from 130 µM), actives largely listed as inhibitors; further: nearly all actives have a fitted effect of over 40% in size
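Recombinant E. coli-expressed Tdp1 (1 nM) preincubated with compound 15 min at RT, then 5'-biotin/3'-phosphotyrosine-FITC DNA substrate (15 nM) added for 5 min. AlphaScreen beads (10 ug/ml) added, 10 min RT; tyrosine-FITC cleavage read as signal loss.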
JMJD2A Tudor = blocks the human JMJD2A Tudor domain. O75164. AlphaScreen JMJD2A-Tudor / H3K4me3 peptide binding. Potency, µM (series often up to 114 µM), usual class: inhibitors. 390,000 compounds, 4.4% hits. AID 504339; further: nearly all actives have a fitted effect of over 50% in size
BAZ2B inh = blocks human BAZ2B | Q9UIF8 | AlphaScreen BAZ2B-H3K14Ac peptide displacement | Potency, µM (titrated, usually from 114 µM), hits mostly inhibitors | 360,000 compounds, 4.4% hits | AID 504333; further: nearly all actives have a fitted effect of over 60% in size
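AlphaScreen displacement: compounds (up to 110uM) incubated 30 min at room temperature with a preformed 50 nM BAZ2B/50 nM biotinylated H3K14Ac peptide complex in PBS pH 7.4 with Tween-20. Donor and acceptor beads at 10 ug/mL final added, 20 min light-protected before reading.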
Numbers stand for hits; [ ] = dose if it differs, or a comment. The list is not random: actives were taken first. Their share in the collection is about 12%. The call rests on the fitted dose curve; in most records, active means well fitted curve in the direction sought with a large enough effect; inconclusive means small, poorly fitted or top-dose-only effect, or another doubt; inactive means no such curve, though single readings can be large; an effect the other way counts as inactive or inconclusive.

`C[C@@]12C=Cc3occc3C1CC[C@@]13C[C@@H](CCC12)[C@@](O)(CO)C3` (some centres not stated) gave G9a block 14.1µM, Sfp PPTase inh inactive and TDP1 block inactive.
`COc1ccc(OC)c(Nc2nc(NCCO)c3ccccc3n2)c1` gave HP1b binding inh inactive, Sfp PPTase inh inactive, JMJD2A Tudor 45µM and BAZ2B inh 50µM.
`NC(=O)[C@@H]1CCCNc2c(F)cc([N+](=O)[O-])cc2C(=O)N[C@@H](CCC(=O)O)C(=O)N[C@@H](CO)C(=O)N1` gave HP1b binding inh inactive, G9a block 79µM, Sfp PPTase inh inactive, TDP1 block inactive, JMJD2A Tudor inactive and BAZ2B inh inactive.
`CCCCNc1c(-c2cccc(-c3ccc(OC)cc3)c2)nc2cc(C)ccn12` gave HP1b binding inh inactive, TDP1 block inactive and JMJD2A Tudor inconclusive.
`CCOc1ccc(C(=O)N2CCCN(C(=O)c3ccc(OCC)cc3)CC2)cc1` gave HP1b binding inh inactive, G9a block 31.6µM, Sfp PPTase inh inactive, TDP1 block inactive, JMJD2A Tudor inactive and BAZ2B inh inactive.
`COc1cc2[nH]c(=S)nc(NCc3ccc(C)cc3)c2cc1OC` gave HP1b binding inh inactive, G9a block inactive, Sfp PPTase inh inactive, JMJD2A Tudor inactive and BAZ2B inh inactive.
Screening Cc1nc2nc(NC(=O)CC(C)C)[nH]n2c(=O)c1Cc1ccccc1 returned HP1b binding inh inactive, G9a block inactive, TDP1 block inactive, JMJD2A Tudor inactive and BAZ2B inh inactive.
Cc1ccccc1C(=O)N(Cc1sccc1C)C1CCS(=O)(=O)C1 (configuration not stated) was read as HP1b binding inh inactive, G9a block inactive, TDP1 block inactive, JMJD2A Tudor inactive and BAZ2B inh inactive.
COc1cc2c(cc1OC)C1(CCCC1)CNC2C (configuration not stated) was read as HP1b binding inh inactive, G9a block inactive, Sfp PPTase inh inactive, TDP1 block inactive, JMJD2A Tudor inactive and BAZ2B inh inactive.
For C/C(=N\N=C(/N)SC1CC(=O)N(c2ccc(Cl)cc2)C1=O)c1cccs1 (configuration not stated) the results were HP1b binding inh inactive, G9a block 39.8µM, Sfp PPTase inh inactive, TDP1 block inactive, JMJD2A Tudor inconclusive and BAZ2B inh inconclusive.
For Cc1ccc2nc(SCC(=O)Nc3cc(C)on3)c(C)cc2c1 the results were HP1b binding inh inactive, G9a block inactive, Sfp PPTase inh inactive, TDP1 block inactive, JMJD2A Tudor inactive and BAZ2B inh inactive.
For CN1CCN(c2oc(COc3ccc(-c4ccccc4)cc3)nc2C#N)CC1 the results were HP1b binding inh 14.1µM, G9a block 12.6µM, Sfp PPTase inh 31.6µM, TDP1 block inactive, JMJD2A Tudor 28.2µM and BAZ2B inh 11.2µM.
`CN1C(=O)Cc2cc([S+](=O)([O-])N3CCN([S+](=O)([O-])c4c(F)cccc4F)CC3)ccc21` gave JMJD2A Tudor inactive.
`CCC1(C)Cc2nc3sc(C(=O)O)c(N)c3cc2CO1` (configuration not stated) gave HP1b binding inh inactive, G9a block 3.5µM, Sfp PPTase inh 28µM, TDP1 block inactive, JMJD2A Tudor 50µM and BAZ2B inh inactive.
COc1cc(/C=N/Nc2ccccc2C(F)(F)F)ccc1O was read as HP1b binding inh inconclusive, Sfp PPTase inh inactive, TDP1 block inactive, JMJD2A Tudor 56.2µM and BAZ2B inh inactive.
`COc1ccc(C2c3ccc4ccccc4c3Oc3ncn(CCN(C)C)c(=N)c32)cc1` (configuration not stated) gave HP1b binding inh inactive, G9a block inactive[2.33 µM], Sfp PPTase inh inactive, JMJD2A Tudor inactive and BAZ2B inh inactive.
Screening COc1ccc(N2CSC3=C(C#N)C(c4ccc(OC)c(OC)c4)CC(=O)N3C2)c(OC)c1 (configuration not stated) returned HP1b binding inh inconclusive, G9a block 2.5µM, Sfp PPTase inh 3.2µM, TDP1 block inactive, JMJD2A Tudor 20µM and BAZ2B inh inconclusive.
